Laboratory results reported in PubChem BioAssay AID2116 (The Scripps Research Institute Molecular Screening Center, 2009).
Active and inactive are the calls of the source. How the calls were made is not given here.

Target: Mucolipin-3 (Homo sapiens) (UniProt Q8TDD5)
Test: TRPML3 and TRPML2 channel agonists, cell-based, patch clamp, Fura-2 profiling panel (AID 2116)
Conditions: HEK293 cells expressing TRPML3-YFP, TRPML3 Patch Clamp Assay; patch clamp current at -80 mV

Sequence of Mucolipin-3 (Homo sapiens) (Q8TDD5 whole entry, looked up): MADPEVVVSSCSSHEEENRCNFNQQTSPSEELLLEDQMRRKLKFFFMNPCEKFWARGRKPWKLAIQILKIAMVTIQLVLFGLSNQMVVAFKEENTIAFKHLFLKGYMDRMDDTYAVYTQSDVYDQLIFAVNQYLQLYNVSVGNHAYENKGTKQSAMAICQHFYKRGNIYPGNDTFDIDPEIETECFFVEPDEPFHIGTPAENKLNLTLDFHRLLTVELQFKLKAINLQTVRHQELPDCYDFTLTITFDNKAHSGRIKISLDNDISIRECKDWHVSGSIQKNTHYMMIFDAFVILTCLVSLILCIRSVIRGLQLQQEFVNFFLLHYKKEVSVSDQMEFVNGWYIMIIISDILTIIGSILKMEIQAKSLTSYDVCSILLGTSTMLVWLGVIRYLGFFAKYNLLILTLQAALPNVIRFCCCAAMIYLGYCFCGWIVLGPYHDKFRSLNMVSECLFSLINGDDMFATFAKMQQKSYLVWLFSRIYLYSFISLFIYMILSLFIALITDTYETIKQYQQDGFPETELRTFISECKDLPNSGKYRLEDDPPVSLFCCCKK

**Q.** How did the current density turn out when `Cc1ccc(N2CCN(S(=O)(=O)N3CCCCC3)CC2)c(C)c1` was run?
**A.** Its current density is -0.42 nA/pF.

**Q.** And the outcome?
**A.** The outcome was “active; no effect on six other TRP channels”.

**Q.** With `O=S(=O)(Nc1ccccc1N1CCOCC1)c1ccc(Cl)s1` as the compound, how does the current density read?
**A.** The current density was -0.37 nA/pF.

**Q.** And the outcome?
**A.** Its outcome is “active; no effect on six other TRP channels”.

**Q.** For `O=S(=O)(NC1CCCCC1N1CCOCC1)c1ccc(Cl)cc1` (stereo not given), which current density is on record?
**A.** The current density was -0.55 nA/pF.

**Q.** What about the outcome of the same compound?
**A.** The outcome was “active; no effect on six other TRP channels”.

**Q.** What does the source list for `Cc1ccc(S(=O)(=O)Nc2ccccc2-c2ccccc2)cc1`?
**A.** current density: -0.02 nA/pF; outcome: active; no effect on six other TRP channels

**Q.** How did the current density turn out when `O=S(=O)(Nc1ccccc1N1CCCCC1)c1ccc(Cl)s1` was run?
**A.** Its current density is -0.24 nA/pF.

**Q.** And the outcome?
**A.** Its outcome is “active; no effect on six other TRP channels”.
